26 molecules from PubChem BioAssay (NCI) can be followed below.

This is part of a sample that, as a whole, favours compounds with a hit. Of some 83,000 tested, about 20% had one in any assay.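 96-well plates, one dose, 48 hours. Percent growth reported; active if below 10.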 A number with no mark means an inactive call. The source made the active and inactive calls.

The first assay relates to TK-10 renal. Briefly: NCI-60 one-dose screen, 48 h (100 = growth as untreated, 0 = no growth, -100 = all killed). To be noted: 10 µM unless noted.
With `O=C1c2ccc3c4c(ccc(c24)C(=O)N1CCCNCc1ccccc1F)C(=O)N(CCCNCc1ccccc1F)C3=O`, the growth was -85.8% (active).

With `CCN(CC)c1ccc(/C=N/NC(=O)CSc2nc3ccccc3c(=O)n2CCc2ccc(S(N)(=O)=O)cc2)c(O)c1`, the growth was 31.3%.

In the case of `CCCCCN1C=C/C(=C\C(=O)N(C)c2ccc(Oc3ccccc3)cc2)c2ccccc21`, the growth was 92.1%.

As to `C/C=C(\C)C(=O)NC1=CC[C@@]2(C)C(=CCC3C2CC[C@@]2(C)C3CC[C@@H]2C(C)N(C)C)C1=O` (some centres not stated), the growth is 58.1%.

Take `C[C@H]1[C@H](C)CC[C@]2(C(=O)NCC#CCN3CCN(C)CC3)CC[C@]3(C)C(=CC[C@@H]4[C@@]5(C)Cc6c([nH]c7ccccc67)C(C)(C)[C@@H]5CC[C@]43C)[C@H]12`: the growth is 88.8%.

`CCOC(=O)c1cc(C(=O)c2ccc(Br)cc2)n2ccc(/C=C/c3cc[n+](CC(=O)c4ccc(OC)cc4)cc3)cc12`: the growth is 116%.

Turning to `NC(=NCCCOc1ccc(F)cc1)Nc1ccc(I)cc1`, the growth is 73%.

As for `O=C(/C=C(/C=C/c1coc2ccccc12)OB(F)F)/C=C/c1coc2ccccc12`, the growth was 117%.

For `COc1cc(NC(=O)CSc2nc3ccc(C)cc3c(=O)n2Cc2ccccc2)cc(OC)c1OC`, the growth is 55.4%.

With `Oc1ccc(C2c3ccccc3Oc3ccccc32)c2cccnc12`, the growth was 39.1%.

Take `COc1cc2oc(-c3cccc(C(=O)Nc4ccccc4)c3)cc(=O)c2c(O)c1OC`: the growth was 60.8%.

For the molecule `COc1ccc(C(=O)/C=C/c2cc3ccccc3n3nnnc23)cc1`, the growth is 104%.

In the case of `COc1cc2c(c(OC)c1OC)CCC(c1cccc(NC(=O)c3cccc(Br)c3)c1)O2` (configuration not stated), the growth was 91.8%.

On to `COc1ccc(C(=O)c2cc(OC)c(OC)c(OC)c2)cc1O`, for which the growth was 65.3%.

For `CC(C)=CCC[C@](C)(O)[C@H]1CC[C@]2(C)[C@@H]1CC[C@@H]1[C@@]3(C)C/C(=C/c4ccccc4)C(=O)C(C)(C)[C@@H]3CC[C@]12C`, the growth was 63.8%.

The subject of another assay is ACHN renal. Described as above. Particulars: 10 µM unless noted.
`c1ccc(Cn2cnc3ccc(-c4nc(-c5ccc6c(c5)ncn6C5CCCCC5)cn5ccnc45)cc32)cc1`: the growth was 19.9%.

As for `Cc1cccc(C)c1N=c1oc2ccc(Cl)cc2nc1-c1ccccc1O`, the growth was 90.7%.

Turning to `O=S(=O)(NCCCNc1nccc(-c2c(-c3cccc(O)c3)nc3occn23)n1)c1ccc(Cl)cc1`, the growth is 81%.

For the molecule `Cc1nc2sccn2c1-c1cn2ccsc2n1`, the growth was 99.3%.

For the molecule `O=C(CSc1nc2sc3c(c2c(=O)n1-c1ccc(Cl)cc1)CCCC3)Nc1nc(-c2cccc(Br)c2)cs1`, the growth is 91.1%.

`CCCCCN1C=C/C(=C\C(=O)N(C)c2ccc(Oc3ccccc3)cc2)c2ccccc21`: the growth was 102%.

For the molecule `Cc1ccc(C(=O)/C(=C\c2ccc([N+](=O)[O-])cc2)S(=O)Cc2ccc(F)cc2)cc1` (configuration not stated), the growth is -1.53% (active).

As for `Cc1nc2sccn2c1-c1nc2sccn2c1/C=C1/C(=O)Nc2ccccc21`, the growth is 41.5%.

In the case of `CCCCCN1C=C/C(=C\C(=O)N(C)c2ccccc2Br)c2ccccc21`, the growth is 104%.

`CC(C)(C)c1cc(C=O)cc(C(C)(C)C)c1O`: the growth was 105%.

On to `CCOC(=O)c1nc2c3ccccc3ccn2c1C(=O)OCC`, for which the growth was 99.5%.

Turning to `C=C(C)[C@@H]1CC[C@]2(C(=O)N3CCN(C)CC3)CC[C@]3(C)[C@H](CC[C@@H]4[C@@]5(C)CC[C@H](O)C(C)(C)[C@@H]5CC[C@]43C)[C@@H]12`, the growth was -92% (active).
